Bioassay records deposited in PubChem by Broad Institute.
In the library only some 0.86% were active in any assay of this set; here they are far more common.
A1 inh – inducers of caspase activity in MEF A1-2A-BIM cells, primary screen, A1 inhibitor project, cell-based, CaspaseGlo luminescence; caspase activation, % (concentration not given with the values); AID 2241, 2010; 0.51% of 21,000 active; caspase-Glo luminescence, 3 h; percent of clofoctol signal, DMSO as zero;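 active = most replicate scores above 10, or exactly half above 10 with mean activity above 10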;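 note: effector caspase 3 and 7 activity cleaving a DEVD luciferin substrate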
BJeLR viability – BJeLR cell viability loss, primary screen, luminescence, CellTiterGlo ATP; 0.64% of 30,000 active; viability loss activity score, % (no concentration beside the values); AID 2275, 2010; BJeLR fibroblasts viability, 48 h; HRASV12, hTERT and SV40 LT/ST transformed; in the data active = viability loss activity score above about 50%;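 note: higher score means fewer live cells and less ATP luminescence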
An asterisk follows results filed as active; u = inconclusive; x = not tested or not shown.

SMILES | A1 inh | BJeLR viability
CCc1ccc(OCCCn2cc(/C=C3/C(=N)N4C=CSC4=NC3=O)c3ccccc32)cc1 | 0 | 13
CNC1CCc2cc(OC)c(OC)c(OC)c2-c2ccc(OC)c(=O)cc21 (stereo unspecified) | 5 | 59*
O=C(CN1CCN(Cc2ccc(F)cc2Cl)C1=O)NCc1ccc(Cl)cc1 | x | -4
Cn1c2ccccc2c2cnn(CC(=O)O)c(=O)c21 | 0 | -2
O=C(CN1C(=O)CC(c2ccccc2)S(=O)(=O)c2ccccc21)Nc1ccccc1C(F)(F)F (stereo unspecified) | 0 | -5
CCc1ccc(N=Cc2c(O)n(-c3ccccc3)c(=O)c3ccccc23)cc1 | 41* | -6
CCCC(O)/C(=C/C1=C(C(=O)CC(CC(=O)O)OC(N)=O)C(=O)c2cccc(O)c2C1=O)CC(C(=O)O)[N+](C)(C)C (stereo unspecified) | 1 | 13
c1ccc(CN(CCN(Cc2ccccn2)Cc2ccccn2)Cc2ccccn2)nc1 | u | 110*
COC(=O)c1c(NC(=S)NC(=O)c2ccccc2)sc2c1CCCC2 | -1 | -2
CCn1cc(CCCC(=O)N2CCc3ccccc32)c2ccccc21 | 0 | 0
CN(C)CCCn1cc(C2=C(c3c[nH]c4ccccc34)C(=O)NC2=O)c2ccccc21 | 6 | 2
CN(C)CCC(C)(O)Cc1ccccc1 (stereo unspecified) | 1 | 0
COc1ccccc1C(=O)CC(=O)C(=O)Nc1sc2c(c1C#N)CCC2 | x | 7
Cc1ccccc1NC(=O)Nc1sc(NS(=O)(=O)c2ccccc2)nc1C | x | 6
CC1CC(C)CN(C(=O)c2ccc(CNS(=O)(=O)c3ccc(F)cc3)cc2)C1 (stereo unspecified) | 0 | 9
CN(C)CCNC(=O)c1cc2c(s1)-c1ccc(Cl)cc1SC2 | 39* | 123*
CO[C@@H]1CC(OC2CCC3(C)C(CCC45CCC(C6=CC(=O)OC6)C(C)(CCC43)C5=O)C2)O[C@H](C)[C@@H]1O[C@@H]1O[C@H](CO[C@@H]2O[C@H](CO)[C@@H](O)[C@H](O)[C@H]2O)[C@@H](O)[C@H](O)[C@H]1O (stereo partly specified) | 0 | 92*
CNC[C@@H]1Oc2ccc(NC(=O)Nc3c(C)noc3C)cc2C(=O)N([C@H](C)CO)C[C@H]1C | 16* | -1
Cc1ccc(S(=O)(=O)N[C@@H](Cc2ccccc2)C(=O)CCl)cc1 | 16* | 25
C=C(CO)C(=O)O[C@H]1CC(=C)[C@@H]2CC(=O)[C@H](C)[C@@H]2[C@H]2OC(=O)C(=C)[C@@H]21 | 0 | 69*
C/C=C(/C)C(=O)O[C@H]1[C@H](OC(=O)/C=C/c2ccccc2)[C@@]23C(CC1(C)C)[C@]1(CCC4[C@@]5(C)CC[C@H](O[C@@H]6O[C@H](C(=O)O)[C@@H](O)[C@H](O[C@@H]7O[C@H](CO)[C@H](O)[C@H](O)[C@H]7O[C@@H]7O[C@@H](C)[C@H](O)[C@@H](O)[C@H]7O[C@@H]7OC[C@](O)(CO)[C@H]7O)[C@H]6O[C@@H]6O[C@H](CO)[C@H](O)[C@H](O)[C@H]6O)C(C)(C)C5CC[C@@]4(C)[C@]1(C)C[C@H]2O)O[C@H]3O (stereo partly specified) | -3 | 80*
CCc1ccc(N2C(=O)c3ccccc3NC2(C)C)cc1 | 1 | 0
CC(C)CCOc1ccc(C(=O)C(CN2CCOCC2)c2ccccc2)cc1 (stereo unspecified) | 1 | 78*
O=C(NCc1cccnc1)c1ccc(/C=C2\Sc3ccccc3N(Cc3ccccc3F)C2=O)cc1 | x | 123*
Cc1ccc(N2CCN(/N=C\C=C\c3ccccc3)CC2)cc1 | 0 | 2
SMILES | A1 inh | BJeLR viability
COC(=O)CN(Cc1ccccc1)S(=O)(=O)c1ccc(C)cc1 | 0 | 2
COC(=O)c1ccc(/C=C2/Oc3ccccc3N(Cc3ccccc3F)C2=O)cc1 | -1 | 2
N#Cc1c(-c2ccccc2)cc(-c2cccs2)nc1SCS(=O)Cc1ccccc1 (stereo unspecified) | 0 | -7
COc1ccc(NC(=O)CC(=O)CSc2ccccc2)cc1 | -1 | 0
CCCc1c(C(=O)OCC)[nH]c2c1C(=O)CC(c1ccccc1)C2 (stereo unspecified) | x | 3
COc1cccc2c1C(=O)c1c(O)c3c(c(O)c1C2=O)C[C@@](O)(C(C)=O)C[C@@H]3O[C@H]1C[C@H](N)[C@H](O)[C@H](C)O1 | 15* | 111*
O=C(NC(C(=O)O)C12CC3CC(CC(C3)C1)C2)c1ccc(F)cc1 (stereo unspecified) | 0 | -8
CCc1ccc(N=Cc2c(O)[nH]c(=S)[nH]c2=O)cc1 | -1 | -7
O=C(c1ccc(F)cc1)c1c[nH]c2ccccc2c1=O | x | -3
CCOC(=O)c1cnc(S/C=C/C(=O)c2ccc(C)cc2)nc1N | 2 | 90*
CCOC(=O)c1sc2sc(C(=O)OCC)c(-c3ccc(Cl)cc3)c2c1N | 0 | -2
O=C(Nc1cccc(Br)c1)c1cccc2c1C(=O)c1ccccc1-2 | 26* | 1
CCN(CC)C(=S)NC1CCCCC1 | 0 | -2
CC(C)c1ccc(NC(=O)C(c2ccccc2)N(C)C(=O)Cc2cccs2)cc1 (stereo unspecified) | x | 0
Cc1cc(C)nc(NC(=NCc2ccc(Cl)cc2)NC(=O)C(C)N2C(=O)c3ccccc3C2=O)n1 (stereo unspecified) | 0 | 4
